# Source: PubChem BioAssay
# System: not listed separately
# Assay: binders of probe aHhip on microarray, primary screen, stem cell growth factor project, biochemical, small-molecule microarray, fluorescence 635/667 (AID 1087);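 note: score merges spot fluorescence at 667nm with spot signal to noise ratio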
# Details: higher = more signal
row,Compound,composite z-score
1,COc1ccc(O[C@H]2C=C[C@@H](c3ccccc3)O[C@@H]2CON=CC[C@@H]2C=C[C@H](OC(C)=O)[C@@H](COC(C)=O)O2)cc1,-0.0994
2,CC(C)(C)N1C(=O)[C@H]2[C@H]3[C@H](O)[C@H](O)CC(=O)[C@H]3CC[C@H]2C1=O,-0.134
3,Cc1cc2c(nc1C)CCCCN2CC(C)ON=C[C@@H](C)[C@H](OCc1ccccc1)C(C)C (some centres not stated),-0.0994
4,C#CCCCON=C1C[C@@H](O)[C@@H](O)[C@@H]2[C@@H]3C(=O)N(CCC(=O)OCC)C(=O)[C@@H]3CC[C@H]12,-0.0994
5,CCOC(=O)[C@H](CC(C)C)NC(=O)CCC1CC(OC(=O)NCc2cccc3ccccc23)CC2(CCCC(COC(=O)NCCOC)O2)O1 (some centres not stated),-0.214
6,COc1ccc(COC(=O)NN=C2C[C@@H](O)[C@@H](O)[C@@H]3[C@@H]4C(=O)N(c5ccc(F)cc5F)C(=O)[C@@H]4CC[C@H]23)cc1,-0.0645

# System: PRMT1 (protein arginine N-methyltransferase 1)
# Assay: small molecules binding arginine methyltransferase PRMT1 – biochemical, small-molecule microarray, 635 nm fluorescence, primary screen (AID 1088);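 note: binding of Prmt1 protein to compounds spotted on small-molecule microarray slides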
# Details: higher = more signal
row,Compound,composite z-score
1,CC(C)=NO[C@H](C)c1cn([C@H](CO)Cc2ccccc2)nn1,0.325
2,CCOC(=O)[C@H](CC(C)C)NC(=O)CCC1CC(OC(=O)NCc2cccc3ccccc23)CC2(CCCC(COC(=O)NCCOc3ccccc3)O2)O1 (some centres not stated),1.54
3,O=C1C[C@@H](O)[C@@H](O)[C@@H]2[C@@H]3C(=O)N(C[C@@H]4CCCO4)C(=O)[C@@H]3CC[C@@H]12,0.282
4,CCOC(=O)[C@H](CC(C)C)NC(=O)CCC1CC(OC(=O)NCc2cccc3ccccc23)CC2(CCCC(COC(=O)NCCc3ccc(Cl)cc3)O2)O1 (some centres not stated),0.333
5,CO[C@H]1COC(=O)CC=C[C@@H](C)[C@H](NS(=O)(=O)c2ccc(C)cc2)COC(=O)CCC[C@@H]1C,1.1
6,CO[C@H]1COC(=O)[C@H](C)NC(=O)CC=C[C@@H](C)[C@H](OC)COC(=O)[C@@H](OCc2ccccc2)C=C[C@@H]1C,0.269
7,CCCNC(=O)OC[C@H]1O[C@H](CCON=C(C)CCN2CCCc3nc(C)c(C)cc32)C=C[C@@H]1Oc1ccc(OC)cc1,1.55
8,C#CCCCON=C1C[C@@H](O)[C@@H](O)[C@@H]2[C@@H]3C(=O)N(CC)C(=O)[C@@H]3CC[C@@H]12,0.677
9,COC(=O)[C@H](C)NC(=O)CCC1CC(OC(=O)NCc2ccc3c(c2)OCO3)CC2(CCCC(COC(=O)NCC3CCCCC3)O2)O1 (some centres not stated),1.46
10,CO[C@H]1COC(=O)CC=C[C@@H](C)[C@H](OC)COC(=O)[C@@H]2CCCN2C(=O)CC=C[C@@H]1C,1.12
11,CON=C[C@@H](NS(=O)(=O)c1ccc(C)cc1)[C@H](C)C=CCC(=O)OC,-0.327
12,COc1cccc([C@H]2Oc3ccc(OC)cc3C(=NO[C@H](C)c3cn([C@H](CO)Cc4ccccc4)nn3)[C@@H]2O)c1,0.203
13,COc1ccc(COC(=O)NN=C2C[C@@H](O)[C@@H](O)[C@@H]3[C@@H]4C(=O)N(c5cccc(Oc6ccccc6)c5)C(=O)[C@@H]4CC[C@@H]23)cc1,-0.184
14,CO[C@@H]1COC(=O)CC=C[C@H](C)[C@H](OC)COC(=O)[C@H](C)NC(=O)CC=C[C@H]1C,1.53
15,O=C1C[C@@H](O)[C@@H](O)[C@@H]2[C@@H]3C(=O)N(C[C@@H]4CCCO4)C(=O)[C@@H]3CC[C@H]12,0.578
16,COC(=O)[C@@H]1CC[C@@H](C)[C@H](c2ccc(Br)cc2)N1,0.265
17,COC(=O)[C@@H]1CC[C@H](C)[C@@H](c2ccc(C)cc2)N1C(=O)c1ccc(C=NO[C@H](C)c2cn([C@@H]3COC[C@H]3O)nn2)cc1,1.12
18,Cn1c(=O)n2n(c1=O)[C@H]1[C@H](O)[C@@H]3O[C@@H]3C(=NOCc3ccccc3)[C@H]1CC2,0.241

row,Compound,composite z-score
1,CCOC(=O)NN=C1C[C@@H](O)[C@@H](O)[C@@H]2[C@@H]3C(=O)N(c4cccc(Oc5ccccc5)c4)C(=O)[C@@H]3CC[C@@H]12,-0.037
2,COC(=O)[C@H](C)NC(=O)CCC1CC(OC(=O)NCc2cccc3ccccc23)CC2(CCCC(COC(=O)NCC(c3ccccc3)c3ccccc3)O2)O1 (some centres not stated),1.48
3,Cc1ccc(S(=O)(=O)n2c3ccccc3c3nnc(C(=O)c4ccccc4)nc32)cc1,-0.875
4,COC(=O)C=CCCc1coc(C=CCNC(=O)OC)n1,1.45
5,CON=C1[C@H]2CCn3c(=O)n(-c4ccccc4)c(=O)n3[C@H]2[C@H](O)[C@@H]2O[C@H]12,0.887
6,CC(C)=CCCC(C)=CCON=C1C[C@@H](O)[C@@H](O)[C@@H]2[C@@H]3C(=O)N(C4CCCCC4)C(=O)[C@@H]3CC[C@@H]12,0.614
7,O=C1[C@H]2[C@H]3[C@H](O)[C@H](O)CC(=NOC[C@@H](O)COCc4ccco4)[C@H]3CC[C@H]2C(=O)N1C[C@@H]1CCCO1,0.629
8,O=C(NN=C1C[C@@H](O)[C@@H](O)[C@@H]2[C@@H]3C(=O)N(C[C@@H]4CCCO4)C(=O)[C@@H]3CC[C@@H]12)OCc1ccccc1,1.04
9,COc1ccc(C#C[C@@H]2C=C[C@H](OC(C)=O)[C@@H](COC(C)=O)O2)cc1,0.474
10,CC(C)CON=C1C[C@@H](O)[C@@H](O)[C@@H]2[C@@H]3C(=O)N(c4cccc(Oc5ccccc5)c4)C(=O)[C@@H]3CC[C@@H]12,1.4
11,CCOC(=O)[C@H](CC(C)C)NC(=O)CCC1CC(OC(=O)NCc2cccc3ccccc23)CC2(CCCC(COC(=O)NCc3cccc(C(F)(F)F)c3)O2)O1 (some centres not stated),0.221
12,C#CCCCON=C1C[C@@H](O)[C@@H](O)[C@@H]2[C@@H]3C(=O)N(Cc4ccccc4)C(=O)[C@@H]3CC[C@@H]12,-0.526
13,COc1ccc(O[C@H]2C=C[C@@H](c3ccccc3)O[C@@H]2CON=CC[C@@H]2C=C[C@H](OC(C)=O)[C@@H](COC(C)=O)O2)cc1,0.15
14,CC(C)(C)N1C(=O)[C@H]2[C@H]3[C@H](O)[C@H](O)CC(=O)[C@H]3CC[C@H]2C1=O,0.729
15,Cc1cc2c(nc1C)CCCCN2CC(C)ON=C[C@@H](C)[C@H](OCc1ccccc1)C(C)C (some centres not stated),-0.766
16,C#CCCCON=C1C[C@@H](O)[C@@H](O)[C@@H]2[C@@H]3C(=O)N(CCC(=O)OCC)C(=O)[C@@H]3CC[C@H]12,1.48
17,CCOC(=O)[C@H](CC(C)C)NC(=O)CCC1CC(OC(=O)NCc2cccc3ccccc23)CC2(CCCC(COC(=O)NCCOC)O2)O1 (some centres not stated),1.5
18,COc1ccc(COC(=O)NN=C2C[C@@H](O)[C@@H](O)[C@@H]3[C@@H]4C(=O)N(c5ccc(F)cc5F)C(=O)[C@@H]4CC[C@H]23)cc1,0.0093
